# Compound activity as filed in PubChem BioAssay.
# Rows were chosen to be rich in hits. Some 9.2% of all compounds tested hit in one or more screens of this group.
# ELG1 DNA repair: qHTS screen for small molecules that inhibit ELG1-dependent DNA repair in human embryonic kidney (HEK293T) cells expressing luciferase-tagged ELG1 | actives 2.3% (n = 330,000) | Potency, µM (top dose mostly 46.1 µM), without a hit: top-dose activity change, negative = inhibition, most hits filed as inhibitors | AID 504467, 2011 | HEK293T ELG1-luciferase reporter, luminescence, 16 h; DNA damage induced by 5-fluorouridine; further: on the % scale 0 is the no-effect control and ±100 the full control effect; nearly all actives have a fitted effect of over 55% in size
#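 Luminescence from the luciferase reporter, measured 30 min after ONE-Glo reagent at room temperature, was the read-out. Beforehand, 2,000 cells per well were exposed for 16 hr at 37 °C to 5-fluorouridine together with compound or vehicle.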
# NPC1 prom act: qHTS Assay for NPC1 Promoter Activators; Huh7 NPC1 promoter luciferase reporter, 24 h; Potency, µM (series often up to 9.22 µM), for inactives: top-dose activation, actives largely listed as activators; actives 2.4% (n = 320,000); AID 485313, 2010; further: % of control where 0% means no effect; nearly all actives have a fitted effect of over 60% in size
#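 Cells: Huh7 expressing luciferase under the NPC1 promoter, 1500/well. Seeded 2 h, compound added, incubated 24 h at 37 °C. Luciferase reagent, 10 min ambient, then luminescence.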
# SMN2 splice up: qHTS Assay for Enhancers of SMN2 Splice Variant Expression | HEK293 SMN2-luciferase splicing reporter, luminescence, 30-36 h | Potency, µM (highest dose often 46.1 µM), for the others: top-dose activity change, positive = activation, actives largely listed as activators | actives 2.8% (n = 210,000); further: % of control where 0% means no effect; nearly all actives have a fitted effect of over 55% in size
#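 HEK293 cells carry an SMN2 minigene-luciferase reporter in which exon 7 inclusion puts luciferase in frame. Cells were seeded at 2000 cells/well, attached for 10-12 hours, then exposed to compounds for 30-36 hours at 37C before ONE-Glo luminescence.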
# FLuc modulator: qHTS profiling assay for firefly luciferase inhibitor/activator using purifed enzyme and Km concentrations of substrates (counterscreen for miR-21 project) | actives 6.9% (n = 360,000) | Luciferin 4-monooxygenase (Photinus pyralis), P08659 | AID 588342, 2011 | Potency, µM (series often up to 57.5 µM), without a hit: top-dose activity change, negative = inhibition, actives largely listed as inhibitors | purified FLuc, Km substrates, luminescence inhibition;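 further: plate controls were vehicle for no effect and reference inhibitor for full effect; nearly all actives have a fitted effect of over 55% in size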
# Target sequence (P08659 whole entry, looked up): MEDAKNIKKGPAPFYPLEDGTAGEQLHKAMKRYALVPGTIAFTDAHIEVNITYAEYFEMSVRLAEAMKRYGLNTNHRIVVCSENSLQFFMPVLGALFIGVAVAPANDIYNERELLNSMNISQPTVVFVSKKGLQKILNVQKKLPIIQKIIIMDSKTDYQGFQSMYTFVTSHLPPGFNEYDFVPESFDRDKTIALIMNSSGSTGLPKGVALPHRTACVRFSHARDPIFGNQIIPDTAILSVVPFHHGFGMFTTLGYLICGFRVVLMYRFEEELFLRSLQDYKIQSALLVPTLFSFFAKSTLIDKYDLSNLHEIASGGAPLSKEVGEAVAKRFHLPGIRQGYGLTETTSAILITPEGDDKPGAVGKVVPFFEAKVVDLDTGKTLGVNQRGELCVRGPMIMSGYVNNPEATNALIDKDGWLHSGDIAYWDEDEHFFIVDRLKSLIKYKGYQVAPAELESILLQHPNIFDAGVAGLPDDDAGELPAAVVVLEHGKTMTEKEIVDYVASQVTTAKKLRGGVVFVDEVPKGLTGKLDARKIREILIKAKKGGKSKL
#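 Biochemical qHTS of compounds, final roughly 60 µM downward over six points, against 10 nM purified firefly luciferase using Km concentrations of substrates (10 uM D-luciferin, 10 uM ATP) in Tris acetate pH 7.5 buffer; luminescence output.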
# ELG1 genotoxic: qHTS screen for small molecules that induce genotoxicity in human embryonic kidney (HEK293T) cells expressing luciferase-tagged ELG1; HEK293T ELG1-luciferase reporter, luminescence, 16 h; Potency, µM (highest dose often 46 µM), inactives show top-dose activity change, positive = activation, actives largely listed as activators; AID 504466, 2011; actives 1.3% (n = 330,000); further: % of control where 0% means no effect; nearly all actives have a fitted effect of over 60% in size
#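 ELG1-luciferase HEK293T cells, 2,000/well; compound pinned in; 16 hr, 37 °C, 5% CO2; ONE-Glo, 30 min RT; luminescence on CCD imager.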
# Rab9 prom act: qHTS Assay for Rab9 Promoter Activators; Huh7 Rab9 promoter-luciferase reporter, luminescence, 24 h; Potency, µM (highest dose often 9.22 µM), for inactives: at the top dose activation, negative = inhibition, hits mostly activators; actives 2.8% (n = 320,000); AID 485297, 2010; further: % of control where 0% means no effect; nearly all actives have a fitted effect of over 60% in size
#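 Promoter activation is measured as luciferase luminescence in Huh7 cells stably transfected with a Rab9 promoter–luciferase construct, following 24 h compound exposure at 37 °C and 10 min reagent incubation at ambient temperature.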
# The depositor's hits bear a star; ? = inconclusive; . = not tested or not shown. The call rests on the fitted dose curve; in most records, active means well fitted curve in the direction sought with a large enough effect; inconclusive means small, poorly fitted or top-dose-only effect, or another doubt; inactive means no such curve, though single readings can be large; an effect the other way counts as inactive or inconclusive. Potency means the concentration at half of the fitted maximal effect.
SMILES,ELG1 DNA repair,NPC1 prom act,SMN2 splice up,FLuc modulator,ELG1 genotoxic,Rab9 prom act
CN1CCN(NC(=O)c2cccc(F)c2)CC1,-8%,2%,-9%,3%,1%,1%
O=C(COc1ccccc1Cl)NNC(=O)c1ccc2nc[nH]c2c1,9%,-3%,.,-16%,1%,-8%
Cc1ccc(NC(=O)Cn2nnnc2-c2ccccc2N)cc1,.,.,4%,-11%,.,.
O=C(COc1cccc2cccnc12)N/N=C/c1ccccc1O,8.2µM*,-2%,.,-10%,1%,-7%
COc1cc(NC(=O)Cn2c(SCc3ccc(F)cc3)nc3cccnc32)cc(OC)c1,.,.,.,2%,.,.
COc1ccccc1-c1noc(CCCC(=O)Nc2ccc(C(N)=O)cc2)n1,?,-2%,.,-8%,3%,1%
Cn1c2ccccc2c2nnc(SCC(=O)Nc3cccc(O)c3)nc21,-2%,-1%,.,6.7µM*,11%,6%
Cc1ccc(-n2cc(CN3CCN(C(=O)c4ncn[nH]4)CC3)c(-c3ccc(F)cc3)n2)cc1,21µM*,0%,.,9.5µM*,-9%,-2%
c1ccc(C2=NN(c3ccccc3)CC2)cc1,?,2.8µM*,.,3.4µM*,?,3.5µM*
COc1cc(-c2ncc3ccccn23)cc(OC)c1OC,-13%,1%,25%,-1%,10%,-3%
O=C(O)c1ccc(/C=N/NC(=O)c2cc3c(ccc4ccccc43)o2)cc1,-5%,-2%,.,6µM*,0%,11%
O=c1[nH]c(Cc2ccccn2)nc2scc(-c3ccccc3Cl)c12,?,-2%,-14%,-7%,-7%,-9%
CC(C)(C)n1cn[nH]c1=S,2%,-2%,.,4%,0%,10%
CC(C)C1N=C(c2ccc3c(c2)OCO3)CC(c2ccccc2O)N1 (centres undefined),?,?,-1%,11µM*,18%,?
CCN1CCN(C(=O)c2cc3cc([N+](=O)[O-])ccc3oc2=O)CC1,11%,1%,8%,-1%,6%,-6%
Cc1ccc(OCC(=O)Nc2ccc3c(c2)OC(F)(F)O3)c([N+](=O)[O-])n1,3%,-5%,-11%,7%,1%,-1%
CCOc1ccc(NC(=O)CNC(=O)Cc2ccccc2)cc1,9%,1%,.,5%,2%,2%
Cc1ccc(Cn2cc(/C=C(/C#N)C(=O)Nc3cccc(Cl)c3)c3ccccc32)cc1,.,.,-4%,-6%,.,.
COc1ccc(/C=C(\CC(=O)O)c2nc3ccccc3o2)cc1,?,2%,30%,9.5µM*,16µM*,?
CC1CCN(c2nc3ccccc3nc2N2CCC(C)CC2)CC1,.,.,4%,3%,.,.
CCOC(=O)c1cccc(NC(=O)C2=C(C)C(=O)OC23CCCCC3)c1,.,.,-3%,12%,.,.
Cn1c(SCC(=O)NCc2ccc3c(c2)OCO3)nc2scc(-c3cccs3)c2c1=O,13µM*,-1%,-19%,-1%,0%,-1%
Cc1cccn2c(=O)c3cc(C#N)c(=NC(=O)c4cccs4)n(CCCOC(C)C)c3nc12,0%,-1%,.,1%,-6%,3%
Cc1ccc(C(C)C)c(OCC(=O)N/N=C/c2cccn2C)c1,18µM*,-4%,.,2%,-5%,-3%
COc1ccc(OC2C(=O)N(c3cc(C)ccc3C)C2c2ccc(OC)c(OC)c2)cc1 (centres undefined),18µM*,0%,-14%,-1%,-6%,2%
SMILES,ELG1 DNA repair,NPC1 prom act,SMN2 splice up,FLuc modulator,ELG1 genotoxic,Rab9 prom act
Cc1sc2nc3n(c(=O)c2c1C)Cc1ccccc1-3,?,26%,14µM*,3.8µM*,?,?
CS(=O)(=O)c1ccccc1C(=O)Nc1ccc(-c2nc3ccccc3o2)cc1,?,?,.,24µM*,9%,?
O=C(Nc1ccc(OCC(=O)N2CCOCC2)cc1)c1cncc(Br)c1,9.2µM*,-5%,-8%,?,-11%,-3%
Cc1cccc(NC(=O)NCCn2c(=O)oc3ccc(C)cc32)c1,.,.,-4%,2%,.,.
Cc1ccc(N2CCN(C(=O)N3CCOCC3)CC2)cc1C,1%,-1%,.,-1%,1%,0%
CCCn1c(NCc2ccco2)nc2ccccc21,0%,0%,?,0%,2%,-7%
O=C(CSc1cccc[n+]1[O-])N1CCc2ccccc21,24%,13%,.,-1%,7%,12%
Cc1ccc(C(=O)NNC(=S)NC(=O)c2ccco2)cc1,?,-12%,-29%,?,1%,0%
Cc1cc(/C(N)=N/OC(=O)Nc2ccc(Cl)cc2)no1,?,10%,.,19µM*,?,?
COCCCNC(=S)N/N=C/c1cccc(OC)c1O,?,10%,.,9.5µM*,-3%,-26%
Cc1ccc(CCC(=O)Nc2ccc([N+](=O)[O-])cc2)o1,?,-2%,.,-8%,1%,-2%
O=C(OCc1ccc(Cl)c(Cl)c1)c1ccc[nH]1,?,?,.,24µM*,?,?
CC(=O)c1ccc(N2CCN(C(=O)c3cc4ccc5cccnc5c4[nH]3)CC2)cc1,.,.,.,-17%,.,.
CCc1ccc(NC(=O)CSc2nc3ccccc3nc2N2CCCCC2)cc1,?,-5%,.,?,20%,13%
CSc1ncccc1C(=O)OCC(=O)c1ccc(Br)s1,0%,0%,2%,12µM*,-2%,9%
Cc1ccc(-c2nnc(Nc3ccc4c(c3)OCO4)c3ccccc23)cc1S(=O)(=O)NC(C)C,15µM*,1%,1%,5.4µM*,-6%,-1%
C/C(=N\NC(=O)C1(C)CC1(Br)Br)c1ccc(NC(=O)c2ccc(C)o2)cc1 (centres undefined),?,11%,-22%,-17%,-6%,22%
N#C/C(=C\c1ccc[nH]1)C(=O)c1ccccc1,?,-1%,.,17µM*,18%,4%
C/C(=N\NC(=O)c1nnn(-c2nonc2N)c1CN1CCCCC1)c1ccccc1O,18µM*,-6%,.,0%,2%,0%
O=C(Nc1ccccc1)OCc1cc(-c2ccccc2Cl)on1,?,25%,?,13µM*,20%,3%
